# Screens deposited in PubChem by National Center for Advancing Translational Sciences (NCATS).
# Most compounds without a hit are left out; they make up all but 19% or so of the library.
# HT1080 IDH1KD tx = qHTS for induction of synthetic lethality in tumor cells producing 2HG: qHTS for the HT-1080-IDH1KD cell line. HT-1080 IDH1 knockdown viability, ATP luminescence, 48 h. Potency, µM (top dose mostly 46.1 µM), for inactives: at the top dose activity, negative = toxicity, hits mostly cytotoxic. 360,000 compounds, 2% hits. AID 686971, 2013;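 further: 0% = DMSO wells and -100% = cell-free medium wells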
#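 Knockdown cells (IDH1KD HT-1080) received compounds 2 h after plating at 750 cells/well and were kept 48 h at 37 °C in 5% FBS RPMI. A CellTiter-Glo luminescence read gave % activity for curve fitting.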
# DT40 TDP1 no CPT = qHTS for Inhibitors of human tyrosyl-DNA phosphodiesterase 1 (TDP1): qHTS in cells in absence of CPT. DT40 Tdp1-/- hTDP1 cells, no CPT, ATP luminescence, 48 h. Potency, µM (series often up to 46.2 µM), inactives show top-dose activity change, negative = growth inhibition, hits mostly inhibitors. 420,000 compounds, 15% hits; further: nearly all actives have a fitted effect of over 55% in size
#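 DT40 Tdp1-/-;hTDP1 cells, no CPT (DMSO vehicle only), 400 cells/well; compounds pin-transferred; ≥48 hr, 37 °C; CellTiter-Glo 30 min RT dark, luminescence read.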
# KB-3-1 cytotox = qHTS assay for MDR1-selective chemotherapeutics: Primary screen using the parental adenocarcinoma cell KB-3-1; KB-3-1 viability, CellTiter-Glo ATP luminescence, 72 h; 400,000 compounds, 1.4% hits; AID 1347075, 2019; Potency, µM (titrated, usually from 46.1 µM), actives largely listed as cytotoxic; further: nearly all actives have a fitted effect of over 60% in size
#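 72 h, 37 °C compound treatment of KB-3-1 parental cells; CellTiter-Glo added, 10 min, luminescence read. Data corrected against DMSO-only plates and normalized before curve fitting.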
# TDP1 cell CPT = qHTS for Inhibitors of human tyrosyl-DNA phosphodiesterase 1 (TDP1): qHTS in cells in presence of CPT | chicken DT40 Tdp1-/-;hTDP1 cells + 20 nM CPT, ATP luminescence, 48 h | Potency, µM (highest dose often 46.2 µM), for the others: at the top dose activity change, negative = growth inhibition, actives largely listed as inhibitors | 420,000 compounds, 12% hits | AID 686979, 2013; further: nearly all actives have a fitted effect of over 55% in size
#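 Chicken DT40 Tdp1-/- cells complemented with human TDP1, 400 cells/well, exposed to compounds plus 20 nM camptothecin for at least 48 h at 37 C; viability read as ATP content by CellTiter-Glo luminescence.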
# HT1080-NT tox = qHTS for induction of synthetic lethality in tumor cells producing 2HG: qHTS for the HT-1080-NT fibrosarcoma cell line. HT-1080-NT fibrosarcoma viability, CellTiter-Glo ATP luminescence, 48 h. Potency, µM (doses to about 46.1 µM), for the others: at the highest dose activity, negative = less viability, hits mostly cytotoxic. 360,000 compounds, 1.6% hits. AID 686970, 2013;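 further: NT is the 2HG producing partner of a matched IDH1 knockdown line; 0% = DMSO-treated cells and -100% = media-only wells without cells; nearly all actives have a fitted effect of over 55% in size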
#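 Compounds were tested in concentration-response format on HT-1080-NT cells for 48 hours at 37 degrees C. Cell viability came from CellTiter-Glo luminescence; curves were classified by r2, response magnitude and activity.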
# KB-V1 cytotox = qHTS assay for MDR1-selective chemotherapeutics: Primary screen using the drug-selected MDR subline cells KB-V1 | KB-V1 MDR cells viability, CellTiter-Glo, 72 h | Potency, µM (titrated, usually from 46.1 µM), actives largely listed as cytotoxic | 400,000 compounds, 3.4% hits | AID 1347076, 2019; further: nearly all actives have a fitted effect of over 60% in size
#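 Cytotoxicity via CellTiter-Glo luminescence after 72 h compound exposure at 37 degrees C. Cells: drug-selected KB-V1 line, DMEM phenol-red free plus 10% FBS. Compounds tested at multiple concentrations; normalized data fitted to concentration-effect curves.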
# * = called active by the depositor; i = inactive; ? = inconclusive; . = not tested or not shown; [ ] = remark or other dose. The call rests on the fitted dose curve; in most records, active means well fitted curve in the direction sought with a large enough effect; inconclusive means small, poorly fitted or top-dose-only effect, or another doubt; inactive means no such curve, though single readings can be large; an effect the other way counts as inactive or inconclusive. Unless noted, on the % scale 0 is the no-effect control and ±100 the full control effect; potency means the concentration at half of the fitted maximal effect.
SMILES,HT1080 IDH1KD tx,DT40 TDP1 no CPT,KB-3-1 cytotox,TDP1 cell CPT,HT1080-NT tox,KB-V1 cytotox
COc1ccc(NC(=O)c2ccc(C#N)cc2)cc1NS(=O)(=O)c1ccc(F)cc1,-1%,-30%,i,-5%,-2%,i
CC(=O)NC(Cc1ccc([N+](=O)[O-])cc1)C(=O)NCC(N)C(=O)c1ccccc1 (stereo not drawn),-3%,5.6µM*,.,22µM*,-2%,.
C=CCn1c(SCC(=O)Nc2ccc(Br)cc2)nc(O)c(CC)c1=O,-22%,19%,i,-1%,-17%,i
CC1CCC(C(=O)NC(C(=O)NCc2cccnc2)C(C)C)CC1 (stereo not drawn),2%,-17%,i,8%,1%,21µM*
CCOc1ccccc1CC1C(=O)Nc2ccc(Br)cc21 (stereo not drawn),.,?,?,?,.,i
Cc1cnc(C=O)c2cccc([N+](=O)[O-])c12,?,3.7µM*,i,5.8µM*,-10%,i
O=C(NCc1ccc(F)cc1)c1noc2c1CCCCC2,1%,-19%,i,-13%,8%,16µM*
Cc1ccc(Nc2nnc(-c3ccc(N4CCOCC4)c([N+](=O)[O-])c3)c3ccccc23)cc1,-7%,10µM*,i,12µM*,-18%,i
Cc1ccc(NS(=O)(=O)c2cc3c(cc2F)NC(=O)CC3)cc1Cl,.,.,?,.,.,i
COc1ccc(C(=O)NCCS(=O)(=O)NCc2ccc3c(c2)OCO3)cc1,8%,-6%,i,2%,3%,i
O=C(Cn1c(=O)n(Cc2ccco2)c(=O)c2ccc(C(=O)NC3CCCC3)cc21)Nc1ccc(F)cc1,.,-17%,i,-27%,.,i
CCC(C)(C)n1nnnc1C(c1ccc2ncccc2c1)N1CCN(c2nc3ccccc3s2)CC1 (stereo not drawn),?,?,i,21µM*,?,i
CC(=O)Nc1ccc(C(=O)OCCc2ccccc2)cc1,13%,-15%,?,2%,16%,i
Cc1ccn2c(-c3csc(NCc4ccco4)n3)c(C)nc2c1,-26%,18µM*,i,15µM*,-22%,i
COc1ccc(C(=O)Nc2ccccc2C(N)=O)cc1,-16%,-25%,?,?,-3%,i
O=C(Nc1ncc(Cc2cccc([N+](=O)[O-])c2)s1)c1ccco1,4.6µM*,?,5.8µM*,-13%,?,i
O=C1CC(c2cc(F)cc(F)c2)c2cc3c(cc2N1)OCO3 (stereo not drawn),.,16µM*,i,?,.,i
Cc1cc(OCCn2c(C3CC(=O)N(Cc4ccc(F)cc4)C3)nc3ccccc32)ccc1Cl (stereo not drawn),.,26µM*,i,?,.,i
Fc1ccc(-c2cc3nc(-c4ccccc4)cc(N4CCOCC4)n3n2)cc1,-1%,23µM*,i,13µM*,9%,i
CC1Cc2ccccc2N1C(=O)CSc1nc(-c2ccccc2)cs1 (stereo not drawn),-11%,26µM*,i,?,-2%,?
COCCN1CC(CNC(=O)c2cc(COc3ccccc3SC)on2)CC1=O (stereo not drawn),4%,?,.,-2%,2%,.
CC(=O)N1CC[n+]2c(-c3ccc(Cl)cc3)csc21,-4%,23µM*,i,26µM*,-5%,i
CS(=O)(=O)Nc1cccc(NC(=O)c2ccc(-n3ccnc3)c3ccoc23)c1,6%,15µM*,?,13µM*,13%,i
NNC(=O)C1=NOC2COC3(CCN(c4ncccn4)CC3)OCC12 (stereo not drawn),10%,?,i,-14%,23%,i
C[C@@H]1CCCCO[C@H](CN(C)C(=O)Cc2ccccc2)[C@@H](C)CN([C@H](C)CO)C(=O)c2cc(N(C)C)ccc2O1,3%,0%,i,3%,3%,i
SMILES,HT1080 IDH1KD tx,DT40 TDP1 no CPT,KB-3-1 cytotox,TDP1 cell CPT,HT1080-NT tox,KB-V1 cytotox
Nn1c(COc2ccccc2F)nnc1SCC(=O)NCC1CCCO1 (stereo not drawn),7%,3%,i,-2%,1%,i
CCCNC(=O)Cn1nc(C)c2c(C)n(-c3ccccc3)nc2c1=O,.,-4%,.,-8%,.,.
COC1CCC2(C)C(=CCC3C4CC(O)CC4(C)CCC32)C1 (stereo not drawn),-2%,21µM*,i,21µM*,-3%,18µM*
CCOC(=O)c1ccc(NC(=O)c2nc[nH]c2C(=O)N(C)CCO)cc1,7%,9%,i,0%,15%,i
COc1ccc(C(=O)Nc2ccc(-c3nnc4n3CCCCC4)cc2)cc1OC,.,13µM*,i,13µM*,.,?
CCNC(=O)Nc1nc2ccccc2s1,13%,8%,i,-1%,8%,i
O=C(N[C@H]1CC[C@H](CCNS(=O)(=O)c2ccc(Cl)cc2)O[C@@H]1CO)c1cccc(F)c1,2%,?,?,?,-15%,?
Cc1ccccc1NC(=S)N1CCN(Cc2ccc3c(c2)OCO3)CC1,1%,?,i,2%,6%,?
COc1ccc(NC(=S)N2CCC(C(=O)c3ccc(C)cc3)CC2)c(OC)c1,-2%,9.2µM*,i,13µM*,10%,i
COc1ccc(C(=O)CSc2n[nH]c(-c3ccncc3)n2)cc1[N+](=O)[O-],-2%,-16%,i,-4%,3%,i
CCOC(=O)C1=C(COC(=O)CCOc2cc(C)ccc2C)NC(=O)NC1C (stereo not drawn),2%,-24%,i,-4%,-1%,i
COc1cccc(CNC(=O)CCCN2C(=O)C(c3ccccc3)Oc3cccnc32)c1OC (stereo not drawn),-13%,?,i,?,-6%,i
COc1cccc(CNC(=O)C2CCCCN2S(=O)(=O)c2ccc(F)cc2)c1 (stereo not drawn),.,?,i,?,.,i
CC[C@@]1(C(=O)OC)N[C@H](CN(C)S(=O)(=O)c2ccc(OC)cc2)[C@@H]2C(=O)N(C)C(=O)[C@@H]21,7%,10%,i,-17%,12%,i
